Data on 97 compounds can be found in PubChem BioAssay AID431 (Sanford-Burnham Center for Chemical Genomics, 2006).

Out of some 63,000 compounds screened, about 1,100 (1.7%) were called active. What follows is part of a selection rich in actives, with near analogues and random picks from the rest. Results with a measured potency or affinity are listed apart. Values without a mark were called inactive.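 How the source made its calls: active means compounds whose percent cytotoxicity in the single-dose primary screen, scaled between solvent and toxic-drug controls, exceeds 50; inactive means the rest.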

The nature of the test: cytotoxicity in KRAS-transformed pancreatic duct cells, primary screen, cell-based, fluorescence, HTS (AID 431).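 Further: 0% = DMSO solvent wells and 100% = doxorubicin-treated wells.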 Conditions: HPDE-C7K KRASV12 cells, Alamar Blue viability, 48 h; at 10 µM; hits give high values. (In general: Alamar Blue is a resazurin reagent that responds to reducing activity.)
On to `CCC(=O)N1c2ccccc2NC2=C(C(=O)CC(c3ccco3)C2)C1c1ccco1` (configuration not stated), for which the cytotoxicity is 7.6%.

For `Cc1ccc(S(=O)(=O)Cn2nnnc2C(C(C)C)N2CCN(C(=O)c3ccco3)CC2)cc1` (configuration not stated), the cytotoxicity was -8.7%.

On to `COc1ccc(Cl)cc1S(=O)(=O)n1nnc2ccccc21`, for which the cytotoxicity was 4.4%.

Turning to `O=C(Nc1nc2ccccc2n1CCN1CCCCC1)c1ccco1`, the cytotoxicity is -5%.

Consider `CSc1nc(N2CCN(CCO)CC2)c2sc3nc(-c4ccco4)c4c(c3c2n1)CCC4`, for which the cytotoxicity is 4.4%.

As for `Cc1ccc(C)c(N2CCN(C(=O)c3ccc(CS(=O)(=O)c4ccccc4C)o3)CC2)c1`, the cytotoxicity is 52.8% (active).

Take `COc1cccc2cc(C(=O)Nc3cccnc3N3CCOCC3)c(=O)oc12`: the cytotoxicity is 7.3%.

Consider `CC1CCc2nc(NC(=O)CN3CCN(Cc4ccc5c(c4)OCO5)CC3)sc2C1` (configuration not stated), for which the cytotoxicity is 56.9% (active).

As for `COC(=O)c1sc(NC(=O)c2ccco2)nc1C`, the cytotoxicity is -3.1%.

For `Cc1nnn(C23CC4CC(CC(C4)C2)C3)n1`, the cytotoxicity is 4.5%.

In the case of `O=C(Cn1nnc(-c2cc(Cl)ccc2-n2cnnn2)n1)N1CCCc2ccccc21`, the cytotoxicity was -0.5%.

In the case of `COc1ccccc1NC(=O)c1ccc(-c2ccccc2F)o1`, the cytotoxicity was -9%.

For `O=C(Nc1nnc(-c2cccs2)o1)c1cccc(F)c1`, the cytotoxicity is 21.9%.

For the compound `Cc1cccc(NC(=O)CSc2nnc(-c3ccccc3)n2N)c1`, the cytotoxicity was 1%.

For `CSc1ccc2[nH]c(=O)cc(C)c2c1`, the cytotoxicity is -15.6%.

As to `CN(C)c1ccc(-c2nn3c(-c4cccnc4)nnc3s2)cc1`, the cytotoxicity is -11.9%.

Consider `COC(=O)c1ccc(-c2nc3ccc(C)cc3o2)cc1`, for which the cytotoxicity was 54.8% (active).

For the compound `Cc1ccc(C)c(C(=O)CSc2nnnn2-c2cccnc2)c1`, the cytotoxicity was 0.6%.

Regarding `Cc1cc2nc(SCCN3CCCC3)[nH]c2cc1C`, the cytotoxicity is 16.7%.

With `COC(=O)c1cc2ccsc2n1Cc1nc(-c2ccc(OC)cc2)oc1C`, the cytotoxicity was 11.1%.

As to `Cc1nn(C)c(C)c1S(=O)(=O)NC1CCCC1`, the cytotoxicity is -13%.

Regarding `CCC1CCCCN1S(=O)(=O)c1ccc(C(=O)Nc2nnc(-c3cccs3)o2)cc1` (configuration not stated), the cytotoxicity was 11.8%.

For the compound `O=C(c1ccc(CN2CCc3ccccc3C2)cc1)N1CCCCC1`, the cytotoxicity was -21.9%.

For `CCOc1ccccc1NC(=O)NC1CCN(CC(=O)Nc2ccc3c(c2)OCCO3)CC1`, the cytotoxicity was -18.3%.

Turning to `COc1ccc(C(=O)c2ccc(N3CCOCC3)cc2)c(OC)c1`, the cytotoxicity was 4.5%.

As for `COc1ccc(S(=O)(=O)C(C#N)c2nc3ccccc3nc2N2CCCCC2)cc1` (configuration not stated), the cytotoxicity was 3.2%.

`COc1ccc(S(=O)(=O)N2CCN(c3ncnc4c(-c5ccccc5)nsc34)CC2)cc1`: the cytotoxicity was -20.8%.

Take `Cc1ccc(C(=O)CSc2nnc(CNc3ccc(C)cc3C)n2Cc2ccco2)cc1`: the cytotoxicity is 30.1%.

`CN1CCN(c2nc(-c3cccnc3)nc3ccccc23)CC1`: the cytotoxicity was -10.1%.

As to `O=C(NCC1CCCO1)c1cc(-c2ccncc2)nc2ccc(S(=O)(=O)N3CCOCC3)cc12` (configuration not stated), the cytotoxicity is -15.7%.

On to `O=S(=O)(Nc1ccc2oc(-c3ccccc3)nc2c1)c1ccccc1`, for which the cytotoxicity was 15.5%.

Consider `CCNC(=O)CCC(=O)Nc1cc(Cl)ccc1C`, for which the cytotoxicity was -14.8%.

In the case of `Cc1cc(C)cc(NC(=O)c2nnn(Cc3cc(C)ccc3C)c2N)c1`, the cytotoxicity is 54.9% (active).

Regarding `O=C(CN1C(=O)NC2(CCCc3ccccc32)C1=O)N1CCc2ccccc2C1` (configuration not stated), the cytotoxicity was -21.3%.

With `CCOC(=O)C1CCCN(S(=O)(=O)Cc2ccccc2)C1` (configuration not stated), the cytotoxicity was -14.4%.

On to `COc1ccc(C(=O)NCC(=O)n2nc(C)cc2C)cc1OC`, for which the cytotoxicity was 13.4%.

With `CCOC(=O)c1sc(NC(=O)CSc2n[nH]c(-c3ccccc3)n2)c(C#N)c1C`, the cytotoxicity is -1.8%.

For the compound `CCOC(=O)C1=C(C)NC(SCC(=O)Nc2nc(C)cs2)=C(C#N)C1c1cccs1` (configuration not stated), the cytotoxicity is 92.7% (active).

Turning to `Cn1nnnc1SCC(=O)N1CCN(c2cccc(Cl)c2)CC1`, the cytotoxicity was 14.5%.

Turning to `CC(=O)c1cccc(NC(=O)CN(Cc2ccccc2)S(C)(=O)=O)c1`, the cytotoxicity was -3.4%.

Turning to `CN(C)S(=O)(=O)c1ccc(C(=O)Nc2ccc(Cl)cc2)cc1`, the cytotoxicity is 1.5%.

Turning to `C/C=C/Cn1c(SCc2ccccc2)nc2c1c(=O)[nH]c(=O)n2C`, the cytotoxicity is 1.2%.

For `COc1ccc(CCNc2nc(N3CCCCC3)nc(N3CCCCC3)n2)cc1OC`, the cytotoxicity was 45.3%.

Take `COc1cccc(C(=O)Nc2nnc(-c3cccs3)o2)c1`: the cytotoxicity was 15.6%.

Regarding `Cc1ccc(CNC(=O)c2cc3c(=O)n4ccccc4nc3n(Cc3ccco3)c2=N)cc1`, the cytotoxicity is 98.3% (active).

Consider `CN(C)c1oc(-c2ccc(OCc3ccc(Cl)cc3)cc2)nc1C#N`, for which the cytotoxicity was 51.7% (active).

For the compound `COc1ccc(-c2ccc(-c3noc(-c4ccco4)n3)c(OC)n2)cc1`, the cytotoxicity was 9.8%.

Turning to `Cc1ccccc1S(=O)(=O)Cc1ccc(C(=O)N2CCN(c3ncccn3)CC2)o1`, the cytotoxicity is -21.5%.

Regarding `CCCN(CCC)C(=O)C1CCN(c2cc(C)nc3c(-c4ccc(OC)c(OC)c4)c(C)nn23)CC1`, the cytotoxicity was 7.2%.

For `CCn1c(SCC(=O)Nc2ccc3c(c2)c2ccccc2n3CC)nnc1-c1cnccn1`, the cytotoxicity was 12.2%.

With `CC(=O)N[C@H]1C[C@@H]1c1ccccc1`, the cytotoxicity is 6.6%.

In the case of `CC(=O)N1CCN(c2ccc(Nc3nc(C)nc4c3oc3ccccc34)cc2)CC1`, the cytotoxicity was -3.4%.

As for `O=C(c1cccs1)N1CCC(c2nc3c(nnn3Cc3ccccc3)c(=O)[nH]2)CC1`, the cytotoxicity was -36%.

Consider `COc1ccc(CCNc2ncnc3[nH]ncc23)cc1OC`, for which the cytotoxicity is -5.5%.

As to `O=C(Nn1c(C2CC2)nc2ccccc2c1=O)c1ccco1`, the cytotoxicity was -1.6%.

For `CCCCc1n[nH]c2c1C(=O)CC(C)(C)C2`, the cytotoxicity was 1.2%.

In the case of `CCc1noc(C)c1C(=O)Nc1sc(C(=O)N(C)C)c(C)c1C(=O)OC`, the cytotoxicity was 2.3%.

With `Cc1ccc2c(c1)NC(=O)C(CC(=O)NCCCN1CCCC1=O)O2` (configuration not stated), the cytotoxicity was -1%.

`CCCCOc1ccccc1C1CC(=O)NC2=C1C(=O)CCC2` (configuration not stated): the cytotoxicity was 60.3% (active).

Turning to `O=C(Oc1ccc2c(c1)OCO2)c1cccs1`, the cytotoxicity is -6%.

Take `COc1cccc(CNC(=O)C2CCN(C(=O)N(C)C)CC2)c1`: the cytotoxicity was -6.1%.

Consider `Cc1ccc(-c2nc(NCCN3CCOCC3)c3ccccc3n2)cc1`, for which the cytotoxicity is 40.5%.

Regarding `CCN1CCN(C2CCN(C(C)=O)CC2)CC1`, the cytotoxicity is 5.4%.

In the case of `Cc1ccc(S(=O)(=O)C(C#N)c2nc3ccccc3nc2N2CC(C)OC(C)C2)cc1C` (configuration not stated), the cytotoxicity was 76.5% (active).

On to `Cc1ccc(C2CC(C(F)F)n3ncc(C(=O)Nc4cnn(Cc5ccccc5C)c4)c3N2)cc1` (configuration not stated), for which the cytotoxicity was 21.9%.

With `Cc1ccc2oc(-c3ccc(NC(=O)c4cccnc4)cc3)nc2c1`, the cytotoxicity is 56.9% (active).

On to `COc1cc2c(C#N)c(N3CCCCC3)nc(N)c2c(N)n1`, for which the cytotoxicity is 56.9% (active).

Consider `O=C(Cn1nnc(-c2ccccc2F)n1)Nc1ccc(S(=O)(=O)NC2CCCC2)cc1`, for which the cytotoxicity is -26.3%.

For the compound `COc1cccc(-c2nc(NCCN3CCOCC3)c3ccccc3n2)c1O`, the cytotoxicity was 53.1% (active).

`O=C(Nc1ccc(-c2noc(CCc3ccccc3)n2)cc1)c1cccnc1`: the cytotoxicity was 47%.

Take `Cc1cc(NC(=O)C2CC(c3cccc(Br)c3)=NO2)no1` (configuration not stated): the cytotoxicity is -11%.

Take `Cc1ccc(NC(=O)CSc2nnc(-c3ccco3)c(-c3ccco3)n2)cc1`: the cytotoxicity was 90.7% (active).

Turning to `COc1ccccc1CN(CC(=O)NCc1ccco1)C(=O)CNS(=O)(=O)c1ccccc1`, the cytotoxicity is 1.2%.

Take `COC(=O)c1ccc(OC(=O)c2ccccn2)cc1`: the cytotoxicity was -2%.

Take `Cc1cc(NC(=O)c2c(F)c(F)c(F)c(F)c2F)no1`: the cytotoxicity was -11.5%.

Take `Cc1cc(-n2c(SCCC#N)nnc2-c2cccnc2)ccc1Cl`: the cytotoxicity is -9.6%.

For the compound `Cc1ccc(NC(=O)c2ccc(OC(=O)c3ccco3)cc2)cc1`, the cytotoxicity was -14.7%.

With `COc1ccc(S(=O)(=O)n2nc(OC(=O)c3ccccc3)cc2N)cc1`, the cytotoxicity is 0%.

On to `COc1ccc(OC)c(Nc2nc(N)nc(-c3cc4ccccc4o3)n2)c1`, for which the cytotoxicity is 1.5%.

Consider `COc1ccc(C(CC(=O)O)NS(=O)(=O)c2ccc(C)cc2)cc1OC` (configuration not stated), for which the cytotoxicity was -5.1%.

For `O=C1c2cccnc2C(O)N1Cc1ccc(F)cc1` (configuration not stated), the cytotoxicity was 1.3%.

As for `Cc1nc2ccccn2c(=O)c1CCN1CCC(C(=O)c2ccc(F)cc2)CC1`, the cytotoxicity was 10.8%.

Turning to `O=C(NCc1ccccc1)N1CCN(c2ccc(Cl)c(Cl)c2)CC1`, the cytotoxicity was -1.9%.

Consider `CCN(CC)c1ccc2cc(-c3nc4ccccc4[nH]3)c(=O)oc2c1`, for which the cytotoxicity is 42.2%.

For `CC1CCCCN1CC(=O)Nc1sc2c(c1C#N)CCC2` (configuration not stated), the cytotoxicity was -11.1%.

`COc1ccc(S(=O)(=O)Cc2ccc(C(=O)N3CCN(C(=O)c4ccco4)CC3)o2)cc1`: the cytotoxicity is 1.6%.

In the case of `CCOC(=O)C1CCN(c2c(N(C)Cc3ccco3)c(=O)c2=O)CC1`, the cytotoxicity was 11%.

As for `FC(F)(F)c1cccc(-c2ccc(-c3csnn3)o2)c1`, the cytotoxicity is -13.4%.

Take `Cc1cccc(C)c1NC(=O)CSc1nnc(-c2ccoc2C)n1C`: the cytotoxicity is -5.8%.

On to `O=S(=O)(/C=C/c1ccccc1)n1cnc2ccccc21`, for which the cytotoxicity is 40.1%.

Turning to `CS(=O)(=O)N1CCC(NC(=O)Cc2ccccc2)CC1`, the cytotoxicity is -2.1%.

On to `Cc1ccc(S(=O)(=O)CCC(=O)OCC(=O)Nc2cc(C)on2)cc1`, for which the cytotoxicity was -22.1%.

In the case of `N#CC1=C(N)NC(SCc2ccccc2)=C(C#N)C12CCCCC2`, the cytotoxicity was 78.5% (active).

As for `O=C(NC1CCCCC1)c1ccc(Cn2cc(Br)cn2)o1`, the cytotoxicity was -12.9%.

As to `COc1nc(-c2ccccc2)ccc1-c1noc(-c2ccco2)n1`, the cytotoxicity is -3%.

For the compound `O=c1c2ccccc2nc(SCc2ccccc2)n1Cc1ccco1`, the cytotoxicity was -7%.

Regarding `COc1cccc(NC(=O)CSC2=C(C#N)C(c3ccco3)C3=C(CCCC3=O)N2)c1` (configuration not stated), the cytotoxicity is 15.3%.
